Results published in PubChem BioAssay AID2653 (National Center for Advancing Translational Sciences (NCATS), 2010).
Records with an inconclusive call do not appear. Active and inactive are the calls of the source. The call rests on the fitted dose curve; in most records, active means well fitted curve in the direction sought with a large enough effect; inconclusive means small, poorly fitted or top-dose-only effect, or another doubt; inactive means no such curve, though single readings can be large or run the other way.

Assay: Secondary Assay for Activators of Human Pyruvate Kinase M2 isoform - Cell Titer Glo Cytotoxicity for Probe SAR
Settings: HeLa viability, CellTiter-Glo ATP luminescence, 24 h; series mostly up to 58.2 µM
How it was run: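 Cytotoxicity read as ATP content (CellTiter-Glo luminescence) in HeLa cells after 24 h compound exposure at 37 C, following 24 h pre-plating at 500 cells/well; doxorubicin as control.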

In the case of `COc1ccc(N2C(=O)c3ccccc3C2=O)cc1`, the outcome is reported as “inactive”.

For `O=C1c2ccccc2C(=O)N1c1ccccc1O`, the outcome was “inactive”.

In the case of `O=C1CCc2cc(S(=O)(=O)Nc3cc(F)cc(Cl)c3)c(F)cc2N1`, the outcome is reported as “inactive”.

With `Cc1ccc(NS(=O)(=O)c2ccc3c(c2)CCO3)cc1C` the outcome was “inactive”.

With `O=C1c2ccccc2C(=O)N1c1ccc2ccccc2n1` the outcome was “inactive”.

For `Cc1ccc(NS(=O)(=O)c2ccc3c(c2)CCC(=O)N3)cc1`, the outcome was “inactive”.

With `Cc1ccc(Nc2c(-c3ccsc3)nc3c(C)cccn23)cc1` the outcome was “inactive”.

With `O=C1CCc2cc(S(=O)(=O)Nc3cccc(-c4ccccc4)c3)ccc2N1` the outcome was “inactive”.

For `O=C1c2ccccc2C(=O)N1c1cnc2ccccc2c1`, the outcome was “inactive”.

With `Cc1ccc(N(C)S(=O)(=O)c2ccc3c(c2)CCC(=O)N3)cc1C` the outcome was “inactive”.

In the case of `O=C1CCc2cc(S(=O)(=O)Nc3cccc(Oc4ccccc4)c3)ccc2N1`, the outcome is reported as “inactive”.

In the case of `O=C1CCc2cc(Cl)c(S(=O)(=O)Nc3ccc(Cl)c(Cl)c3)cc2N1`, the outcome is reported as “inactive”.

In the case of `O=S(=O)(c1ccc2c(c1)OCCO2)N1CCN(S(=O)(=O)c2c(F)cccc2F)CC1`, the outcome is reported as “inactive”.

With `Cc1ccc(NS(=O)(=O)c2ccc3c(c2)oc(=O)n3C)cc1C` the outcome was “inactive”.

For `O=C1c2ccccc2C(=O)N1c1ccc(Cl)cc1`, the outcome was “inactive”.

With `O=C1c2ccccc2C(=O)N1c1cccc2cccnc12` the outcome was “inactive”.

In the case of `Cc1ccc(NC(=O)c2ccc3c(c2)CCC(=O)N3)cc1C`, the outcome is reported as “inactive”.

In the case of `COc1ccccc1OC1=NS(=O)(=O)c2ccccc21`, the outcome is reported as “inactive”.

For `CN=c1nc(-c2ccccc2)n(-c2ccccc2)s1`, the outcome was “inactive”.

In the case of `Cc1ccc(OC2=NS(=O)(=O)c3ccccc32)cc1`, the outcome is reported as “inactive”.

In the case of `O=C1CCc2cc(S(=O)(=O)Nc3ccc4c(c3)CCC4)ccc2N1`, the outcome is reported as “inactive”.

For `COc1cccc(Cn2ncc3c4sc(S(C)=O)cc4n(C)c3c2=O)c1` (configuration not stated), the outcome was “inactive”.

For `Cc1ccc2nc(-c3cccs3)c(Nc3ccccc3)n2c1`, the outcome was “inactive”.

In the case of `O=C1c2ccccc2C(=O)N1c1cccnc1`, the outcome is reported as “inactive”.

For `Cc1ccc(-c2nc3cccc(C)n3c2Nc2ccc(F)cc2)o1`, the outcome was “inactive”.

In the case of `Cn1c2cc(S(C)=O)sc2c2cnn(Cc3cccc(N)c3)c(=O)c21` (configuration not stated), the outcome is reported as “inactive”.

In the case of `Cc1ccc(NS(=O)(=O)c2cccc(Cl)c2)cc1C`, the outcome is reported as “inactive”.

In the case of `N#Cc1cccc(NS(=O)(=O)c2ccc3c(c2)CCC(=O)N3)c1`, the outcome is reported as “inactive”.

For `Cc1ccc(NS(=O)(=O)c2cc3c(cc2-c2ccco2)NC(=O)CO3)cc1C`, the outcome was “inactive”.

For `Cc1ccc(NS(=O)(=O)c2ccc(F)cc2)cc1C`, the outcome was “inactive”.

In the case of `Cc1ccc(NS(=O)(=O)c2cc3c(cc2N2CCCCC2)NC(=O)CC3)cc1C`, the outcome is reported as “inactive”.

With `CNc1cccc(S(=O)(=O)N2CCN(S(=O)(=O)c3ccc4c(c3)OCCO4)CC2)c1` the outcome was “inactive”.
